In PubChem BioAssay (NCI) one finds growth inhibition data, which are given here for eight compounds.

A short description of experiment [1]: NCI Yeast Anticancer Drug Screen. Data for the rad50 strain (AID 155).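 Also: 0% = growth of vehicle-only cultures of the same strain.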 The settings on record: S. cerevisiae rad50 strain growth inhibition, active compounds read high. In short, it runs like this: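 Readout: growth inhibition relative to vehicle-treated cultures. Compound exposure was carried out in a genetically defined yeast strain deficient in DNA damage repair.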

Experiment [2] in a line: NCI Yeast Anticancer Drug Screen. Data for the mec2-1 strain (AID 157). To be noted: S. cerevisiae mec2-1 strain, active compounds read high. Summed up: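 Readout is yeast growth inhibition, normalised to vehicle-treated controls, in the mec2-1 strain exposed to compound.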
Experiment [3] in a line: NCI Yeast Anticancer Drug Screen. Data for the sgs1 mgt1 strain (AID 161).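 Also: 0% = growth of cultures given vehicle only.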 To be noted: S. cerevisiae sgs1 mgt1 strain, active compounds read high. Summed up: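 Percent growth inhibition was derived by comparing compound-exposed mutant yeast with vehicle-exposed cultures. The strain carries alterations in DNA damage repair.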
Experiment [4] in a line: NCI Yeast Anticancer Drug Screen. Data for the cln2 rad14 strain (AID 165).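 Also: 0% = growth equal to vehicle treated cultures.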 The settings on record: S. cerevisiae cln2 rad14 strain, active compounds read high. Summed up: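 Relative to vehicle controls, growth inhibition of compound-treated cln2 rad14 yeast was recorded.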
A short description of experiment [5]: NCI Yeast Anticancer Drug Screen. Data for the bub3 strain (AID 167). The settings on record: S. cerevisiae bub3 mutant strain, active compounds read high. Summed up: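 Readout: yeast growth inhibition, expressed relative to vehicle-only wells. The test organism is a mutant strain from a panel with lesions in DNA repair or checkpoint genes.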
Experiment [6] is described as follows: NCI Yeast Anticancer Drug Screen. Data for the mlh1 rad18 strain (AID 175). The settings on record: S. cerevisiae mlh1 rad18 strain growth inhibition, active compounds read high. In short, it runs like this: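 Test agents were incubated with a yeast strain of defined genotype (DNA damage repair defect). Inhibition of growth was derived by comparison with vehicle-exposed cultures.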

Where [7] appears, read: at 5.0 µM (retest, dose inferred, filed as 0.5).
Where [8] appears, read: at 50.0 µM (retest, dose inferred, filed as 5.0).

The panel holds about 79,000 compounds, 15% with a hit somewhere; the sample as a whole holds those more often. Unmarked numbers belong to inactive results. Activity calls are given as the source filed them. Rule as the data show it: active = growth inhibition above about 70%; inactive = the rest.

Consider `O=[N+]([O-])[O-].O=[N+]([O-])[O-].[Au].[Au].c1ccc([P-]c2ccccc2)cc1.c1ccc([P-]c2ccccc2)cc1`, for which the growth inhibition was 62% in experiment [1] (setting [7]); 94% (active) in experiment [1] (setting [8]); 87.8% (active) in experiment [1] (at 50.0 µM); 47% in experiment [2] (setting [7]); 95% (active) in experiment [2] (setting [8]); 91.4% (active) in experiment [2] (at 50.0 µM). Moreover, the growth inhibition in experiment [3] (setting [7]) was 59%; in experiment [3] (setting [8]) it was 96% (active); in experiment [3] (at 50.0 µM), 91.3% (active); in experiment [4] (setting [7]) it was 29%; in experiment [4] (setting [8]), 96% (active); in experiment [4] (at 50.0 µM) it was 89.5% (active). In addition, the growth inhibition in experiment [5] (setting [7]) was 53%; in experiment [5] (setting [8]), 96% (active); in experiment [5] (at 50.0 µM), 88.9% (active); in experiment [6] (setting [7]), 72% (active); in experiment [6] (setting [8]), 95% (active); in experiment [6] (at 50.0 µM) it was 86.7% (active).
In the case of `Ic1cccc2c1[se]c1ccccc12`, the growth inhibition in experiment [1] (setting [7]) was -8%; in experiment [1] (setting [8]), 22%; in experiment [1] (at 50.0 µM) it was 25.2%; in experiment [2] (setting [7]), 8%; in experiment [2] (setting [8]), 20%; in experiment [2] (at 50.0 µM) it was -4.05%. Besides, the growth inhibition was 0% in experiment [3] (setting [7]); 40% in experiment [3] (setting [8]); 6.7% in experiment [3] (at 50.0 µM); 5% in experiment [4] (setting [7]); -28% in experiment [4] (setting [8]); -27.8% in experiment [4] (at 50.0 µM). Further, the growth inhibition in experiment [5] (setting [7]) was -3%; in experiment [5] (setting [8]), 27%; in experiment [5] (at 50.0 µM) it was -11.3%; in experiment [6] (setting [7]) it was 9%; in experiment [6] (setting [8]) it was 75% (active); in experiment [6] (at 50.0 µM), 2.15%.
With `CCC/C=[CH]/[Hg][Cl]`, the growth inhibition in experiment [1] (setting [7]) was 99% (active); in experiment [1] (setting [8]), 99% (active); in experiment [1] (at 50.0 µM), 99.2% (active); in experiment [2] (setting [7]) it was 100% (active); in experiment [2] (setting [8]) it was 100% (active); in experiment [2] (at 50.0 µM), 99.5% (active). For the same compound, the growth inhibition in experiment [3] (setting [7]) was 100% (active); in experiment [3] (setting [8]), 99% (active); in experiment [3] (at 50.0 µM), 99.5% (active); in experiment [4] (setting [7]), 97% (active); in experiment [4] (setting [8]), 99% (active); in experiment [4] (at 50.0 µM), 99.3% (active). Also, the growth inhibition was 99% (active) in experiment [5] (setting [7]); 99% (active) in experiment [5] (setting [8]); 99.4% (active) in experiment [5] (at 50.0 µM); 100% (active) in experiment [6] (setting [7]); 99% (active) in experiment [6] (setting [8]); 99.4% (active) in experiment [6] (at 50.0 µM).
As to `O=C(O)c1cc([N+](=O)[O-])c(Cl)c([N+](=O)[O-])c1Cl`, the growth inhibition is 80% (active) in experiment [1] (setting [7]); 99% (active) in experiment [1] (setting [8]); 62.8% in experiment [1] (at 50.0 µM); 82% (active) in experiment [2] (setting [7]); 99% (active) in experiment [2] (setting [8]); 42.3% in experiment [2] (at 50.0 µM). Besides, the growth inhibition in experiment [3] (setting [7]) was 20%; in experiment [3] (setting [8]), 93% (active); in experiment [3] (at 50.0 µM), 46.9%; in experiment [4] (setting [7]) it was 38%; in experiment [4] (setting [8]) it was 100% (active); in experiment [4] (at 50.0 µM) it was 43.1%. The growth inhibition in experiment [5] (setting [7]) is 51%; in experiment [5] (setting [8]), 96% (active); in experiment [5] (at 50.0 µM), 64%; in experiment [6] (setting [7]), 70% (active); in experiment [6] (setting [8]) it was 99% (active); in experiment [6] (at 50.0 µM) it was 49%.
In the case of `O=[N+]([O-])c1ccc(C=Cc2ccc(C(F)(F)F)cc2)cc1.[C-]#[O+].[C-]#[O+].[C-]#[O+].[Cr]`, the growth inhibition is 2% in experiment [1] (setting [7]); 67% in experiment [1] (setting [8]); 29% in experiment [1] (at 50.0 µM); 0% in experiment [2] (setting [7]); 51% in experiment [2] (setting [8]); 55.8% in experiment [2] (at 50.0 µM). The growth inhibition in experiment [3] (setting [7]) was 17%; in experiment [3] (setting [8]), 60%; in experiment [3] (at 50.0 µM), 72.5% (active); in experiment [4] (setting [7]), -22%; in experiment [4] (setting [8]), 60%; in experiment [4] (at 50.0 µM) it was 26.6%. The growth inhibition in experiment [5] (setting [7]) was 0%; in experiment [5] (setting [8]), 75% (active); in experiment [5] (at 50.0 µM) it was 73.2% (active); in experiment [6] (setting [7]) it was 12%; in experiment [6] (setting [8]), 72% (active); in experiment [6] (at 50.0 µM), 73.9% (active).
As to `O=c1oc2ccccc2c(O)c1C(c1ccc(/C=C/c2ccccc2)cc1)c1c(O)c2ccccc2oc1=O`, the growth inhibition in experiment [1] (setting [7]) was 13%; in experiment [1] (setting [8]) it was 97% (active); in experiment [1] (at 50.0 µM), 87.2% (active); in experiment [2] (setting [7]) it was 36%; in experiment [2] (setting [8]), 98% (active); in experiment [2] (at 50.0 µM) it was 90% (active). The growth inhibition in experiment [3] (setting [7]) was 26%; in experiment [3] (setting [8]), 95% (active); in experiment [3] (at 50.0 µM), 81.7% (active); in experiment [4] (setting [7]), 54%; in experiment [4] (setting [8]) it was 95% (active); in experiment [4] (at 50.0 µM) it was 77.5% (active). For the same compound, the growth inhibition in experiment [5] (setting [7]) is 52%; in experiment [5] (setting [8]), 97% (active); in experiment [5] (at 50.0 µM), 76.7% (active); in experiment [6] (setting [7]), 7%; in experiment [6] (setting [8]), 98% (active); in experiment [6] (at 50.0 µM), 91.3% (active).
As to `CC12CCC(O)CC1=CCC1C2CCC2(C)C(NC(=O)C3CCCN3C(=O)CN(CCCl)CCCl)CCC12` (centres undefined), the growth inhibition in experiment [1] (setting [7]) is -5%; in experiment [1] (setting [8]) it was 56%; in experiment [1] (at 50.0 µM) it was 79% (active); in experiment [2] (setting [7]) it was -4%; in experiment [2] (setting [8]), 46%; in experiment [2] (at 50.0 µM), 72.5% (active). The growth inhibition is 1% in experiment [3] (setting [7]); 80% (active) in experiment [3] (setting [8]); 91.5% (active) in experiment [3] (at 50.0 µM); -5% in experiment [4] (setting [7]); 34% in experiment [4] (setting [8]); 63.2% in experiment [4] (at 50.0 µM). Also, the growth inhibition in experiment [5] (setting [7]) is -6%; in experiment [5] (setting [8]) it was 38%; in experiment [5] (at 50.0 µM) it was 64.8%; in experiment [6] (setting [7]) it was 12%; in experiment [6] (setting [8]), 76% (active); in experiment [6] (at 50.0 µM) it was 86.8% (active).
Turning to `O=C(O)/C=C\c1c[nH]c2ccccc12`, the growth inhibition in experiment [1] (setting [7]) is 10%; in experiment [1] (setting [8]), 97% (active); in experiment [1] (at 50.0 µM) it was 75.8% (active); in experiment [2] (setting [7]), -2%; in experiment [2] (setting [8]), 89% (active); in experiment [2] (at 50.0 µM), 38.3%. The growth inhibition is 2% in experiment [3] (setting [7]); 87% (active) in experiment [3] (setting [8]); 60.2% in experiment [3] (at 50.0 µM); -6% in experiment [4] (setting [7]); 89% (active) in experiment [4] (setting [8]); 1.45% in experiment [4] (at 50.0 µM). Also, the growth inhibition in experiment [5] (setting [7]) is -2%; in experiment [5] (setting [8]) it was 95% (active); in experiment [5] (at 50.0 µM), 50.8%; in experiment [6] (setting [7]), -17%; in experiment [6] (setting [8]), 97% (active); in experiment [6] (at 50.0 µM), 42.4%.
